# Screening results from PubChem.
# MsrA act – bovine methionine sulfoxide reductase A activation. purified bovine MsrA, absorbance read-out. activation, % at 10.6 µM. 0.3% of 360,000 active. AID 602163; in the data active = activation above about 7.5%
# PKA-R1A act – PKA-R1A complex activation; P00514+P68181; PKA-R1A dissociation, Cy5-IP20 fluorescence polarization; scaled: DMSO 0%, 113 µM cGMP 100%; activation, % at 11.4 µM; 0.083% of 340,000 active; AID 504707;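 active = percent activation above the mean of all tested compounds plus 3 SD, cut at about 19% in these data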;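 note: higher means more PKAc released from R1A so a rise in polarization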
# MsrA inhibitor – inhibitors of bovine MsrA; AID 651718; 0.75% of 360,000 active; inhibition, % at 15.5 µM; purified bovine MsrA, absorbance read-out; in the data active = inhibition above about 4.5%
# PKA-R2B activ – activates the human PKA-R2B holoenzyme complex; P22694+P31323; PKA-R2B holoenzyme dissociation, Cy5-IP20 fluorescence polarization; R2B truncated from residue 108, S112A mutant; 0% DMSO only, 100% 113 µM cGMP; activation, % at 11.4 µM; 0.079% of 340,000 active; AID 504700;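 active = activation above a cutoff set at the mean over all compounds plus 3 SD, cut at about 18% in these data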;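 note: higher means more holoenzyme dissociation and a rise in polarization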
# R1A FP artifact – counter-screen for PKA-R1A activators: fluorescence polarization artifacts; shares compounds with PKA-R1A act; activation, % at 11.4 µM; 7% of 280 active; Cy5-IP20 peptide alone, fluorescence polarization artifact counterscreen;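 active = mean activation over triplicate runs exceeds the adjusted cutoff derived for the parent primary screen, cut at about 19% in these data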;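 note: no PKA protein present so any polarization rise reflects compound interference; higher means stronger polarization artifact and likely false positive in parent screen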
# PKA-R1A act conf – confirmation of PKA-R1A complex activators | shares compounds with PKA-R1A act | Cy5-IP20 fluorescence polarization, PKA-R1A holoenzyme dissociation | activation, % at 11.4 µM | 9% of 280 active | AID 504800;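 active = mean activation over replicate wells exceeds the adjusted hit threshold taken from the earlier primary screen, cut at about 20% in these data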
# Target sequence (P00514 whole entry, looked up): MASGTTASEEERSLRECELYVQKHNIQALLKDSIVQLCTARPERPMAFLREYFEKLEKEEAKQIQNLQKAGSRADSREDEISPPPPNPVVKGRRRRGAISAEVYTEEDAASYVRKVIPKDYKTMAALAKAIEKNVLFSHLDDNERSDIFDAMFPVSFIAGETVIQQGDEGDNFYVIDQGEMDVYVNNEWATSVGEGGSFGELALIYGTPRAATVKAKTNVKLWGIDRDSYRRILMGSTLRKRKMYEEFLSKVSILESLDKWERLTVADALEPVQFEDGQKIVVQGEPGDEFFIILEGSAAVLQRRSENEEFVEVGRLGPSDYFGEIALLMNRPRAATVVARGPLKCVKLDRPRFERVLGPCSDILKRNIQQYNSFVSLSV
# A number is an active result; 0 = inactive; - = not tested or not shown. Only some compounds are listed: those with a hit (about 1.1% of all), similar ones and a draw of the others.
SMILES,MsrA act,PKA-R1A act,MsrA inhibitor,PKA-R2B activ,R1A FP artifact,PKA-R1A act conf
O=C(O)c1ccc(-n2cccn2)c([N+](=O)[O-])c1,0,20.3,0,0,0,0
COc1cc(/C=N/NC(=O)c2ccc3nc[nH]c3c2)ccc1O,0,0,0,0,-,-
COc1cccc(C2C(C(N)=O)=C(C)Nc3nc(-c4ccccc4Cl)nn32)c1 (centres undefined),0,18.7,0,0,0,0
COc1ccccc1C(=O)NC1CCCCN(C)C1=O (centres undefined),-,-,0,-,-,-
CCOC(=O)c1cc(C(=O)OCC)c(=O)[nH]c1C,0,0,0,0,-,-
Cc1coc2c(C)c3oc(=O)c(CCC(=O)NCc4ccccn4)c(C)c3cc12,0,19.7,0,0,0,0
Cc1sc(NC(=O)C2CCCCC2C(=O)O)c(C(N)=O)c1-c1ccccc1 (centres undefined),0,18.6,0,0,0,0
Cc1ccc(NC(=O)CSc2nc3ccccc3c(=O)n2CC2CCCO2)cc1 (centres undefined),0,18.6,0,0,0,0
CCCCNC(=O)CCn1c(=O)c2ccccc2n(Cc2ccc(F)cc2)c1=O,0,22.4,0,0,0,0
COc1cc(OC)cc(C(=O)/C=C2\Sc3ccccc3N2C)c1,0,0,0,0,-,-
C#CCOCCOCCOCCNc1nc(N2CCN(C(=O)[C@H]([C@@H](C)CC)n3cc([C@@H](N)CC(C)C)nn3)CC2)nc(N2CCN(C(=O)[C@H](CCCCN)n3cc([C@@H](N)CO)nn3)CC2)n1,0,20.4,-,0,0,0
COc1ccccc1C1/C(=C(/O)c2ccccc2)C(=O)C(=O)N1CCO (centres undefined),0,0,0,0,-,-
CCOC(=O)C1(N(CC)CC)Sc2cc(C)ccc2NC1=O (centres undefined),0,0,0,0,-,-
CN(C)c1ccc(NC(=O)CSc2nc3ccccc3c(=O)n2CC2CCCO2)cc1 (centres undefined),0,0,0,0,-,-
COc1ccccc1C1C(C(N)=O)=C(C)Nc2nc(-c3ccccc3Cl)nn21 (centres undefined),0,0,0,0,-,-
COC(=O)[C@]12C[C@H](CC(=O)N3CCCC3)C(=O)N(Cc3ccccc3)C1=C[C@H](C(C)(C)C)O[C@@H]2C,-,-,0,-,-,-
COc1ccc(/C=C2\SC(=O)N(CC(=O)Nc3ccc(O)cc3)C2=O)cc1OC,0,22.8,0,0,0,22.8
CCCN1C(=O)c2[nH]nc(-c3ccccc3)c2C1c1ccc(C)cc1 (centres undefined),-,-,0,-,-,-
Cc1nc2cc(-c3ccc(Cl)cc3)nn2c(C)c1CCC(=O)NCc1ccco1,0,25.2,0,0,0,0
COc1ccc2c(c1)[C@@H](NC(=O)c1ccncc1)[C@@H]1Cc3ccccc3[C@H]21,-,-,0,-,-,-
CN1OC[C@@H]2CN(C(=O)c3ccc(C#N)cc3)[C@H](c3cccc(Br)c3)C[C@@H]21,-,-,0,-,-,-
CCOc1ccc(-c2nnn(CCC(=O)O)n2)cc1OC,0,19.1,0,0,0,0
S=c1[nH]c(-c2ccccc2)cs1,0,0,0,0,-,-
CC(C)N(CC(=O)Nc1ccc(Cl)cc1C(F)(F)F)C(=O)CCl,0,19.5,0,0,0,0
O=C1C=CC(=O)N1c1ccc(O)cc1,0,0,0,0,-,-
SMILES,MsrA act,PKA-R1A act,MsrA inhibitor,PKA-R2B activ,R1A FP artifact,PKA-R1A act conf
COc1ccc(/C=N/NC(=O)Cn2nnc3ccccc32)cc1OC,0,0,0,0,-,-
CCCC(=O)Nc1nnc(SCC(=O)N2CCCCC2)s1,0,19.3,0,0,0,0
CCOC(=O)c1cc(C)sc1NC(=O)c1ccc(Cl)s1,0,19.9,0,0,0,0
O=C(N/N=C\c1ccc(Cl)s1)c1cccs1,0,20.4,0,0,0,0
CNC(=O)COC(=O)c1ccc(OCC(=O)Nc2ccccc2OC)c(OC)c1,0,22.1,0,0,0,0
O=C(NCCN1C(=O)S/C(=C\c2ccc(OC(F)F)cc2)C1=O)C1=COCCO1,0,0,-,0,-,-
COc1ccc(/C=C/C(=O)Nc2ccc(OC)nc2)cc1,0,0,0,0,-,-
CCc1noc(C)c1C(=O)N(CC)CC(=O)Nc1cc(Cl)ccc1C,0,19.1,0,0,0,0
CCCCn1c(C)cc(/C=C(\C#N)C(=O)O)c1C,0,0,0,0,-,-
CCN(CC(=O)Nc1cc(Cl)ccc1C)C(=O)CSCc1c(C)noc1C,0,0,0,0,-,-
Cc1cc(NC(=O)Cc2cn(Cc3ccccc3)c3ccccc23)ccc1Oc1cccnc1,-,-,0,-,-,-
Cc1nn2c(NCC(C)C)c3c(nc2c1-c1ccccc1)CCC3,0,20.2,-,0,0,0
Cc1ccc(S(=O)(=O)NC2CC(C)(C)NC(C)(C)C2)cc1C,0,19.2,0,0,0,0
Cc1ccc(NC(=O)c2cncc(Br)c2)c([N+](=O)[O-])c1,0,22.7,0,0,0,0
Cc1ccc(NC(=O)C2CC(=O)n3c(nc4ccccc43)N2)cc1C (centres undefined),0,18.9,0,0,0,0
CCN(CC)CCOC(=O)C(Cc1ccco1)Cc1cccc2ccccc12 (centres undefined),0,23.8,0,0,0,0
CSc1nc(C)cc(/C=C\c2ccccc2)c1C#N,0,20.2,0,0,0,0
CCOC(=O)C1=C(C)NC2=C(C(=O)CCC2)C1c1cccnc1 (centres undefined),0,0,0,0,-,-
Cc1ccc(-c2nc(=S)c3c(n2Cc2ccco2)CC(C)(C)OC3)cc1,0,0,-,0,-,-
COc1ccc(CCNC(=O)Cn2cnc3sc(C)c(-c4ccc(F)cc4)c3c2=O)cc1OC,0,18.9,0,0,0,0
COC(=O)c1ccccc1NC(=O)C(=O)NCc1ccncc1,0,21.5,0,0,0,0
Cc1cccc(NC(=O)CNC(=O)[C@@H](Cc2ccccc2)NC(=O)[C@H]2O[C@@H](n3ccc(=O)[nH]c3=O)[C@H](O)[C@@H]2O)c1C,-,-,0,-,-,-
COc1ccc(OC)c(S(=O)(=O)NCC2CCN(C(=O)C(=O)c3cccs3)CC2)c1,-,-,0,-,-,-
COc1ccccc1N1CCN(C(=O)c2cc(S(=O)(=O)N3CCOCC3)ccc2C)CC1,0,18.7,0,0,0,0
O=C(c1nc2nc(-c3ccccc3)cc(C(F)(F)F)n2n1)N1CCCCC1,0,0,0,0,-,-
O=C(Cn1nnc2c(cnn2-c2ccccc2)c1=O)N1CCN(c2ccccc2F)CC1,0,18.9,0,0,0,0
